Bioassay records deposited in PubChem BioAssay by National Center for Advancing Translational Sciences (NCATS).
Sm TGR inh – qHTS Assay for the Inhibitors of Schistosoma Mansoni Peroxiredoxins; purified TGR, DTNB reduction, TNB absorbance 405 nm; Potency, µM (doses to about 114 µM), most hits filed as inhibitors; hit rate 3% among 360,000; Schistosoma mansoni thioredoxin glutathione reductase (TGR), Q962Y6; further: nearly all actives have a fitted effect of over 60% in size
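First, TGR (20 nM dispensed) and NADPH were mixed with compound. Second, a 15 min room-temperature incubation followed. Third, further NADPH and then DTNB were added to start the reaction. Finally, TNB absorbance was monitored kinetically.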
Giardia FBPA inh-1 – qHTS Assay for Inhibitors of Fructose-1,6-bisphosphate Aldolase from Giardia Lamblia. hit rate 0.71% among 290,000. Potency, µM (top dose mostly 59.6 µM), most hits filed as inhibitors. A8B2U2. AID 2451, 2010. purified Giardia FBPA; further: nearly all actives have a fitted effect of over 55% in size
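40 nM FBPA preincubated 10 min at RT with compound (up to 57.5 uM final), then substrate plus GAPDH/TPI/NAD/arsenate coupling and diaphorase/resazurin added. Fluorescence read after 20 min at RT, 525/598 nm.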
FMDV antiviral – High Throughput Screening for Foot and Mouth Disease Virus Antivirals | FMDV antiviral cell-based qHTS | Potency, µM (titrated, usually from 57.9 µM), usual class: inhibitors | hit rate 1.2% among 410,000; calls by dose curve; tested in HEK293T cells; further: read-out not given here; nearly all actives have a fitted effect of over 45% in size
RE007 growth inh – qHTS Assay for Inhibitors of the HIV-1 protein Vpr | S. pombe RE007 Vpr strain, BacTiter-Glo ATP luminescence, 24 h | hit rate 0.21% among 360,000 | Potency, µM (doses to about 92.2 µM), most hits filed as inhibitors; active means well fitted falling curve with a large enough effect; inconclusive means small, poorly fitted or top-dose-only effect; inactive means no such curve, though single readings can be large or run the other way; further: nearly all actives have a fitted effect of over 50% in size
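Fission yeast strain RE007, carrying one chromosomally integrated HIV-1 vpr copy, was seeded at OD 0.01 in PMG+AL medium with 23 nL pinned compound. After 24 h at 30 °C and 99% humidity, viability was read by BacTiter-Glo luminescence.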
TbPYK inhibitor – qHTS of Trypanosoma Brucei Inhibitors; TbPYK enzyme, Kinase-Glo Plus ATP luminescence, 45 min; AID 624173, 2012; hit rate 0.12% among 410,000; Potency, µM (highest dose often 76.8 µM), hits mostly inhibitors; further: nearly all actives have a fitted effect of over 50% in size
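Quantitative HTS: titrated library compounds versus trypanosomal pyruvate kinase in TEA buffer (pH 7.2) containing KCl, MgCl2, BSA and Tween-20. Reactions were initiated with ADP, 130 uM final. Kinase-Glo Plus luminescence was read after 45 min at RT.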
HCMV antiviral – qHTS Assay for inhibitors of the human cytomegalovirus (HCMV); AID 1259415, 2018; activity change, negative = inhibition, % at 57.5 µM; hit rate 4.5% among 410,000; HFF cells, HCMV-luciferase reporter, 72 h; active compounds read low; in the data active means activity change below about -60%; inconclusive means no clear call, values can overlap the other calls; inactive means above about -39%
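Screen run at 2 compound doses on HFFs infected with reporter HCMV, MOI 1 PFU/cell. Luciferase activity from cell lysates at 72 h post infection gave inhibition relative to buffer-only and Salinomycin wells.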
Giardia growth – qHTS Assay for Inhibitors of Fructose-1,6-bisphosphate Aldolase from Giardia Lamblia: Giardia lamblia growth inhibition | shares compounds with Giardia FBPA inh-1 | Giardia lamblia trophozoite growth inhibition | Potency, µM (top dose mostly 57.5 µM), hits mostly inhibitors | hit rate 5% among 1,500;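 further: trophozoites exposed to compound for 48 h at 37 °C; nearly all actives have a fitted effect of over 70% in size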
Mammal cell tox – qHTS Assay for Inhibitors of Fructose-1,6-bisphosphate Aldolase from Giardia Lamblia: Mammalian cellular toxicity | shares compounds with Giardia FBPA inh-1 | mammalian cell viability counter-screen, qHTS | Potency, µM (series often up to 57.5 µM), actives largely listed as inhibitors | hit rate 4% among 1,500 | AID 2786, 2010;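 further: Chinese hamster ovary cells used as mammalian cytotoxicity surrogate; viability measured as cellular ATP by luminescence; compound exposure lasted 48 h before reading; nearly all actives have a fitted effect of over 60% in size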
Giardia FBPA inh-2 – qHTS Assay for Inhibitors of Fructose-1,6-bisphosphate Aldolase from Giardia Lamblia: Primary screen confirmation | purified Giardia aldolase enzyme activity, qHTS | AID 2787, 2010 | hit rate 5% among 1,500 | shares compounds with Giardia FBPA inh-1 | Potency, µM (top dose mostly 57.5 µM), most hits filed as inhibitors; further: nearly all actives have a fitted effect of over 45% in size
Rabbit FBPA inh – qHTS Assay for Inhibitors of Fructose-1,6-bisphosphate Aldolase from Giardia Lamblia: Rabbit FBPA Selectivity. Rabbit muscle FBPA enzyme inhibition, selectivity counter-screen. Potency, µM (highest dose often 57.5 µM), hits mostly inhibitors. shares compounds with Giardia FBPA inh-1. hit rate 4% among 1,500; further: nearly all actives have a fitted effect of over 60% in size
Target sequence (P00883 whole entry, looked up): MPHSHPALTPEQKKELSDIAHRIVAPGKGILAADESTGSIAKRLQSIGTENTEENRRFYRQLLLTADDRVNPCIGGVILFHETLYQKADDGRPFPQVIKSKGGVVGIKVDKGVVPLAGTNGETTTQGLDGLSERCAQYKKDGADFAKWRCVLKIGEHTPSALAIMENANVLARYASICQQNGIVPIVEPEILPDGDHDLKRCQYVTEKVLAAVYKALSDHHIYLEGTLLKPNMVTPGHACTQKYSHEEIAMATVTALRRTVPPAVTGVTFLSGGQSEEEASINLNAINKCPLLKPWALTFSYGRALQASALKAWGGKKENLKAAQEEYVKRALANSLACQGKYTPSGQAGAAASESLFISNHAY
GAPDH coupling – qHTS Assay for Inhibitors of Fructose-1,6-bisphosphate Aldolase from Giardia Lamblia: Coupling assay counterscreen confirmation | shares compounds with Giardia FBPA inh-1 | GAPDH coupling enzyme counterscreen, biochemical, qHTS | Potency, µM (top dose mostly 57.5 µM), most hits filed as inhibitors | hit rate 6% among 1,500; further: nearly all actives have a fitted effect of over 55% in size
Hits are given with their value; n = inactive; u = inconclusive; x = no result shown; [ ] = another dose, or the depositor's remark. Rows were chosen to be rich in hits. Some 7.7% of all compounds tested hit in one or more screens of this group. Unless noted, the call rests on the fitted dose curve; in most records, active means well fitted curve in the direction sought with a large enough effect; inconclusive means small, poorly fitted or top-dose-only effect, or another doubt; inactive means no such curve, though single readings can be large; an effect the other way counts as inactive or inconclusive.

SMILES	Sm TGR inh	Giardia FBPA inh-1	FMDV antiviral	RE007 growth inh	TbPYK inhibitor	HCMV antiviral	Giardia growth	Mammal cell tox	Giardia FBPA inh-2	Rabbit FBPA inh	GAPDH coupling
Cc1ccc(NC(=S)Nc2cccc3cnccc23)cc1C	u	u	u	n	n	n	x	x	x	x	x
Cn1cccc1C(=O)N1CCC2(CC1)CN(C(=O)Nc1cccc(F)c1)C2	x	n	n	x	n	x	x	x	x	x	x
COc1ccc(C2C(C(=O)Nc3ccccc3)=C(C)Nc3c(C(=O)Nc4ccccc4)cnn32)cc1 (stereo not given)	n	x	n	x	n	n	x	x	x	x	x
CCN(CC)S(=O)(=O)c1cccc(C(=O)N/N=C/c2ccccn2)c1	n	18µM	n	n	n	n	n	n	n	n	n
CC1(C)CC(=O)C(/C=N/c2ccccn2)=C(O)C1	n	n	x	n	n	n	x	x	x	x	x
NCc1c(O)ccc2ccccc12	13µM	n	x	x	x	n	n	n	1.6µM	u	u
CCOC(=O)c1c(NC(=O)CN(C)C2CCN(C)CC2)sc(C(=O)Nc2ccccc2)c1C	n	20µM	n	n	n	n	u	n	n	n	n
COc1ccc(NS(=O)(=O)c2ccc(Br)cc2)cn1	n	n	n	n	n	n	x	x	x	x	x
O=C(O)Cc1c(O)ccc2ccccc12	n	n	n	n	n	n	x	x	x	x	x
COc1cc2c(cc1OC)n(CC(=O)c1ccc(C)cc1C)c(=O)n1nc(CCn3nc(C)cc3C)nc21	n	x	n	x	n	n	x	x	x	x	x
O[N+]1=CC=CCC1=S.On1ccccc1=S.[Zn]	x	0.5µM	8.9µM	x	x	x	10µM	2.8µM	u	u	u
O=C(COc1ccccc1O)N1CCN(C(=O)c2ccco2)CC1	n	n	n	n	n	n	x	x	x	x	x
CC1(C)CC(=O)C(/C=N/n2cnc3ccccc3c2=O)=C(O)C1	n	18µM	n	n	n	n	n	n	n	n	n
O=C(N/N=C/c1ccccn1)c1cccc(S(=O)(=O)Nc2ccccc2Cl)c1	n	16µM	n	n	n	n	u	n	n	n	u
O=C(O)CC(Sc1n[nH]c(=S)s1)C(=O)O (stereo not given)	n	4.5µM	n	n	u	n	n	u	u	u	u
Cc1ccc(Cl)cc1N1CCN(C(=O)c2cc(S(=O)(=O)N3CCCC3)cn2C)CC1	n	x	n	x	n	n	x	x	x	x	x
CCOc1ccc(NC(=O)C2CCCN(c3ccc(Sc4ccc(C)cc4)nn3)C2)cc1 (stereo not given)	n	x	n	x	n	n	x	x	x	x	x
O=C(COc1cccnc1[N+](=O)[O-])N1CCN(C(=O)c2ccco2)CC1	n	18µM	n	n	n	n	n[10.4 µM]	n	n	n	n
COc1ccc(NS(=O)(=O)c2c(C)cc(C)cc2C)cn1	n	u	n	n	n	n	n	n	n	n	n
O=C(NNC(=O)c1ccccc1[N+](=O)[O-])c1ccccn1	n	16µM	n	n	n	n	n[10.4 µM]	n	n	n	n
